SW480 rereplic – DNA re-replication induction in SW480 cells; Potency, µM (titrated, usually from 46.1 µM), actives largely listed as activators; 340,000 compounds, 1.8% hits; SW480 DNA re-replication, Hoechst DNA content imaging, 48 h; AID 624297; further: nearly all actives have a fitted effect of over 55% in size
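Compounds, transferred as 23 nL by pin tool, were incubated with cells for 48 hr; DNA content per nucleus was then quantified by Hoechst staining and fluorescence plate imaging.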
KB-V1 MDR tox – kills drug-selected multidrug resistant KB-V1 cells. 400,000 compounds, 3.4% hits. AID 1347076. KB-V1 MDR cells viability, CellTiter-Glo, 72 h. Potency, µM (highest dose often 46.1 µM), hits mostly cytotoxic; further: nearly all actives have a fitted effect of over 60% in size
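Cytotoxicity via CellTiter-Glo luminescence after 72 h compound exposure at 37 degrees C. Cells: drug-selected KB-V1 line, DMEM phenol-red free plus 10% FBS. Compounds tested at multiple concentrations; normalized data fitted to concentration-effect curves.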
ELG1 repair inh – blocks ELG1-dependent DNA repair in HEK293T cells; Potency, µM (top dose mostly 46.1 µM), actives largely listed as inhibitors; 330,000 compounds, 2.3% hits; HEK293T ELG1-luciferase reporter, luminescence, 16 h; DNA damage induced by 5-fluorouridine; AID 504467; further: nearly all actives have a fitted effect of over 55% in size
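Luminescence from the luciferase reporter, measured 30 min after ONE-Glo reagent at room temperature, was the read-out. Beforehand, 2,000 cells per well were exposed for 16 hr at 37 °C to 5-fluorouridine together with compound or vehicle.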
MCF10A rerep – DNA re-replication induction in MCF 10a cells; Potency, µM (titrated, usually from 46.1 µM), hits mostly activators; 350,000 compounds, 2.9% hits; MCF 10A DNA re-replication, Hoechst nuclear intensity, 48 h; further: nearly all actives have a fitted effect of over 50% in size
KB-3-1 cytotox – KB-3-1 parental cell cytotoxicity; KB-3-1 viability, CellTiter-Glo ATP luminescence, 72 h; Potency, µM (top dose mostly 46.1 µM), hits mostly cytotoxic; 400,000 compounds, 1.4% hits; AID 1347075; further: nearly all actives have a fitted effect of over 60% in size
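Using CellTiter-Glo luminescence, growth of non-resistant KB-3-1 adenocarcinoma cells is assessed 72 h after pin-tool compound addition at 37 °C. Normalized responses across the concentration series yield fitted curves.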
Each line names hits and unclear results; the compound was inactive in the other large screens. Rows were chosen to be rich in hits. Some 8.1% of all compounds tested hit in one or more screens of this group. The call rests on the fitted dose curve; in most records, active means well fitted curve in the direction sought with a large enough effect; inconclusive means small, poorly fitted or top-dose-only effect, or another doubt; inactive means no such curve, though single readings can be large; an effect the other way counts as inactive or inconclusive.

CN(C)C1=NCCN1CCC1CCCC1	none
CCCCCn1c(N2CCN(Cc3ccccc3)CC2)nc2c1c(=O)[nH]c(=O)n2C	ELG1 repair inh 16µM
COc1cccc(NC(=O)c2cc(-c3ccc(C)o3)nc3ccccc23)c1	SW480 rereplic inconclusive
CCOC(=O)N1CCN(C(=O)CCCn2c(=S)[nH]c3ccc(Br)cc3c2=O)CC1	KB-V1 MDR tox 11.6µM, ELG1 repair inh 23.1µM
COc1ccc(-n2c(C)cc(C(=O)CSc3ccc(NC(C)=O)cc3)c2C)cc1	KB-V1 MDR tox inconclusive, MCF10A rerep 16µM
COc1cccc(Nc2cc(-c3ccccc3)nc(C)n2)c1	none (no result: SW480 rereplic, ELG1 repair inh, MCF10A rerep)
CCCSC1=N/C(=C/c2ccsc2)C(=O)N1c1ccccc1	none
Cc1ccc(NC(=O)CN2CCC(Cc3ccccc3)CC2)cc1S(=O)(=O)N(C)C	SW480 rereplic 11.6µM, KB-V1 MDR tox inconclusive, ELG1 repair inh inconclusive, MCF10A rerep inconclusive
N=c1ccn(Cc2ccc(F)cc2)cc1	ELG1 repair inh inconclusive, KB-3-1 cytotox 5.8µM
Cc1ccc(OCCSc2nc(NC(C)C)nc(NC(C)C)n2)cc1	KB-V1 MDR tox inconclusive, MCF10A rerep 13µM
Cc1cccc2nc(-c3ccccc3)nc(N[C@@H](CO)c3ccccc3)c12	KB-V1 MDR tox inconclusive, ELG1 repair inh 9.2µM, MCF10A rerep inconclusive, KB-3-1 cytotox inconclusive
CNc1nc(NCc2ccco2)c2ccccc2n1	KB-3-1 cytotox inconclusive (no result: SW480 rereplic, ELG1 repair inh, MCF10A rerep)
CCCCC(=O)Nc1ccc(NC(=O)c2ccccc2OC)cn1	ELG1 repair inh 18µM, MCF10A rerep inconclusive
c1ccc(CNc2c(-c3cccc(SC4CCCCC4)c3)nc3ccccn23)cc1	SW480 rereplic 6.51µM, ELG1 repair inh inconclusive, MCF10A rerep 18.4µM
OC(CCN1CCC2CCC(C2)C1)c1ccc(Br)cc1 (centres undefined)	SW480 rereplic 15µM, KB-3-1 cytotox inconclusive (no result: ELG1 repair inh)
Cc1ccc(NC(=O)C/C(N)=N/OC(=O)Nc2ccc(C)c(Cl)c2)cc1	ELG1 repair inh inconclusive
C[C@@H]1CN([C@H](C)CO)C(=O)c2c(c3ccccc3n2C)-c2ccccc2CO[C@H]1CN(C)C(=O)Cc1ccccc1	none (no result: SW480 rereplic, ELG1 repair inh, MCF10A rerep)
CCCN(CCC)Cc1c(C(=O)N/N=C/C(C)=C\c2ccccc2)nnn1-c1nonc1N	ELG1 repair inh inconclusive
O=C1NC(=S)SC1=Cc1ccccc1C(=O)O	none (no result: SW480 rereplic, ELG1 repair inh, MCF10A rerep)
CCOC(=O)c1cccc(NC(=O)CCS(=O)(=O)c2cccs2)c1	KB-V1 MDR tox 20.6µM
COc1ccc(Nc2c3c(nc4c(-c5ccccc5)c(C)nn24)CCC3)cc1	ELG1 repair inh 15µM
Cc1oc(-c2ccc(C(=O)N(C)Cc3ccccc3)cc2)nc1CN1CCc2ccccc21	KB-V1 MDR tox 13µM, KB-3-1 cytotox 15µM (no result: SW480 rereplic, ELG1 repair inh, MCF10A rerep)
OCCC1CN(Cc2nc3ccccc3s2)CCN1CCc1ccccc1 (centres undefined)	none
O=C1/C(=C/c2ccccc2F)SC(=S)N1CCC(=O)N1CCCCC1CCO (centres undefined)	SW480 rereplic inconclusive, MCF10A rerep 23.1µM, KB-3-1 cytotox inconclusive
O=C(Nc1ccccc1C(F)(F)F)N1CCN(c2ccc3nncn3n2)CC1	none
Cn1c2c(c(=O)n(C)c1=O)C(C(F)(F)F)(C(F)(F)F)N=C(CCC1CCCCC1)N2	KB-V1 MDR tox inconclusive, ELG1 repair inh inconclusive, MCF10A rerep inconclusive, KB-3-1 cytotox 23.1µM
CCc1ccccc1NC(=O)c1cnc2sc(N3CCOCC3)nn2c1=O	KB-V1 MDR tox inconclusive (no result: SW480 rereplic, ELG1 repair inh, MCF10A rerep)
O=C(NCCc1ccc(Cl)cc1)Nc1ccc(Cl)cc1	ELG1 repair inh inconclusive

Screening data from PubChem.
